Compounds without any hit were thinned out: in the full panel of roughly 83,000, 20% have a hit.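 Plates (96-well) were seeded with cells, treated with compound at one concentration, and incubated for 48 hours before percent growth was determined.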 Activity calls are given as the source filed them. How the source made its calls: active means growth percent below 10; inactive means the rest.
Test system: HS 578T breast
Test: NCI-60 one-dose screen, 48 h (100 = growth as untreated, 0 = no growth, -100 = all killed)
Details: 10 µM

Row | Structure (SMILES) | growth
1 | O=C(NO)c1ccc(CNC(=O)[C@H]2Cc3c([nH]c4ccccc34)[C@H](c3ccccc3)N2)cc1 | 17.3% (inactive)
2 | COc1ccc2cc([C@H](C)C(=O)NCc3ccccc3)ccc2c1 | 16.8% (inactive)
3 | Cc1noc2c(Cc3ccccc3)nn(CC(=O)N/N=C/c3ccc(F)cc3)c(=O)c12 | -1.33% (active)
4 | COc1cnc2c(c1)C(=O)c1c-2n(CCCNCCO)c(=O)c2cc(OC)c(OC)cc12 | 105% (inactive)
5 | CN1CCc2c(sc3ncnc(N/N=C/c4cn(-c5ccccc5)nc4-c4ccc(Cl)cc4)c23)C1 | 46.6% (inactive)
6 | N#Cc1c(NC(=O)c2ccc(C(F)(F)F)cc2C(F)(F)F)sc2c1CCC(=O)C2 | -5.88% (active)
7 | O=C1N/C(=N\c2nccs2)S/C1=C\c1cccs1 | 49.9% (inactive)
8 | CC(=O)c1ccc(Nc2nc(SC(C)C)nc(-c3ccccc3)c2C#N)cc1 | 28.2% (inactive)
9 | O=C(CNc1nc(-c2ccccc2)cs1)Nc1ccc([N+](=O)[O-])cc1Cl | 17.6% (inactive)
10 | O=C(NO)c1ccc(Cn2ccc3c(Nc4ccccc4)ncnc32)cc1 | 9.25% (active)
11 | O=C(NO)c1ccc(CN2CCN(c3nc(-c4ccccc4)c4ccccc4n3)CC2)cc1 | 49.1% (inactive)

Test system: NCI/ADR-RES ovarian
Test: as above
Details: 10 µM

Row | Structure (SMILES) | growth
12 | COc1ccc(-c2cc(C(=O)N=Nc3c(O)[nH]c4ccc(Br)cc34)c3ccccc3n2)cc1 | 43.2% (inactive)
13 | CC(=O)c1ccc(Nc2nc(SCCC(C)C)nc(-c3ccc(F)cc3)c2C#N)cc1 | 23.9% (inactive)
14 | Clc1cccc(N/N=C/c2c[nH]c3ccccc23)n1 | -4.45% (active)
15 | O=[N+]([O-])c1ccc(-c2nc(-c3ccccc3)c(-c3ccccc3)n2-c2ccc(S(=O)(=O)Nc3ncccn3)cc2)cc1 | 42.4% (inactive)
16 | O=C(CSc1nnc(-c2ccc3nc(-c4ccc(Cl)cc4)[nH]c3c2)o1)Nc1ccc(Cl)cc1 | 11.8% (inactive)
17 | CCOC(=O)c1c(CSc2ccccc2)n(C)c2cc(CN(C)C)c(O)c(CN(C)C)c12 | 76.4% (inactive)
18 | N#Cc1c(NC(=O)c2cccc(C(F)(F)F)c2)sc2c1CCC(O)=C2 | 18.6% (inactive)
19 | Cc1ccc(-c2nc(Nc3ccc(S(N)(=O)=O)cc3)c3ccccc3n2)cc1 | 54.7% (inactive)
20 | Cc1ccc2nc(COc3ccc(C(=O)NNC(=S)NC(=O)c4ccccc4)cc3)[nH]c2c1 | -3.62% (active)
21 | O=C(CNc1nc(-c2ccccc2)cs1)Nc1cccc([N+](=O)[O-])c1 | -61.4% (active)
22 | CC(=O)Nc1ccc(-c2cn(-c3cccc(C(=O)Nc4cccc(OC(F)(F)F)c4)c3)nn2)cn1 | 97.7% (inactive)
23 | OCCCNc1oc(-c2ccccc2)nc1[P+](c1ccccc1)(c1ccccc1)c1ccccc1 | 95% (inactive)
24 | CC(C)Sc1nc(NC2CC2)c(C#N)c(-c2ccccc2)n1 | 57.6% (inactive)
25 | OCCNc1oc(-c2ccccc2)nc1[P+](c1ccccc1)(c1ccccc1)c1ccccc1 | 99% (inactive)
26 | C/C(=C\c1ccc(O)cc1O)c1ccc2ccc(O)cc2[o+]1 | 22.1% (inactive)
27 | Cc1noc2c(Cc3ccc([N+](=O)[O-])cc3)nn(CC(=O)N/N=C/c3ccc(Cl)cc3)c(=O)c12 | 45.9% (inactive)
28 | CCOC(=O)CNC(=O)CN(Cc1ccccc1)C(=O)[C@@]1(C)CCC[C@]2(C)[C@H]3CC4C(C(C)C)=C[C@]3(CC[C@H]21)[C@@H]1C(=O)CCC(=O)[C@H]41 | 47.9% (inactive)
29 | O=C(CSc1nnc(-c2c[nH]c3ccccc23)n1-c1ccccc1)c1ccc(Cl)cc1 | 5.85% (active)
30 | COc1ccc(-c2cc(C(=O)N=Nc3c(O)[nH]c4ccc(F)cc34)c3ccccc3n2)cc1 | 61.9% (inactive)
31 | O=C1Nc2ccc(Cl)cc2/C1=C/c1ccc(OCc2ccccn2)cc1 | 14.1% (inactive)
32 | Cc1noc2c(Cc3ccccc3)nn(CC(=O)N/N=C/c3ccc(Cl)cc3)c(=O)c12 | 53.2% (inactive)
33 | COc1ccc2[nH]c(=O)c(CSc3cccc(N)c3)cc2c1 | 73% (inactive)
34 | COc1ccc(C(=O)/C=C/c2cc(F)cc(C(F)(F)F)c2)cc1S(N)(=O)=O | 5.77% (active)
35 | Nc1cc(-c2cccc(C(=O)NCc3ccc4c(c3)OCO4)c2)ccn1 | 88.5% (inactive)
36 | Cc1ccc(/C(N)=N/c2sc(-c3ccccc3)nc2-c2ccccc2)cc1 | 89.9% (inactive)
37 | CN(C(=O)c1ccc(C(C)(C)C)cc1)c1sc2c(c1C#N)CCC(=O)C2 | -35.1% (active)
